Hits are enriched below; roughly 6.8% of the tested compounds scored in any of these assays.
KB-3-1 tox: qHTS assay for MDR1-selective chemotherapeutics: Primary screen using the parental adenocarcinoma cell KB-3-1. KB-3-1 viability, CellTiter-Glo ATP luminescence, 72 h. Potency, µM (highest dose often 46.1 µM), actives largely listed as cytotoxic. hit rate 1.4% among 400,000; also: nearly all actives have a fitted effect of over 60% in size
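Viability of parental KB-3-1 cells, measured by CellTiter-Glo luminescence, followed a 72 h incubation at 37 °C with pinned compounds in phenol-red-free DMEM containing 10% FBS.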
SW480 rereplic: A quantitative high throughput screen for small molecules that induce DNA re-replication in SW480 colon adenocarcinoma cells. Potency, µM (series often up to 46.1 µM), usual class: activators. hit rate 1.8% among 340,000. SW480 DNA re-replication, Hoechst DNA content imaging, 48 h; also: nearly all actives have a fitted effect of over 55% in size
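Cells (250 per well) received 23 nL compound or DMSO by pin tool and were kept 48 hr at 37 C, 5% CO2. Nuclei were then stained with Hoechst for 40 min and scanned for DNA content.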
PINK1 expr mod: A Quantitative High throughput Screen to Identify Chemical Modulators of PINK1 Expression; PINK1 immunofluorescence, high-content cytometry, 24 h; Potency, µM (titrated, usually from 76.6 µM), actives largely listed as activators; hit rate 0.2% among 410,000; active = well fitted activation curve with a large enough effect; inconclusive = small, poorly fitted or top-dose-only effect; cell line not stated here; also: nearly all actives have a fitted effect of over 65% in size
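Readout is PINK1 immunofluorescence, quantified alongside mitochondrial, cell and nuclear markers by laser-scanning microplate cytometry. Cells from a stable line were exposed to compound titrations (5 concentrations) for 24 hours, with CCCP controls.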
PTAP TSG101 blk: qHTS Assay for Iinhibitors of HIV-1 Budding by Blocking the Interaction of PTAP/TSG101; Tumor susceptibility gene 101 protein (Homo sapiens), Q99816; Fluorescence polarization, FITC-PTAP peptide / Tsg101 binding; Potency, µM (series often up to 115 µM), hits mostly inhibitors; 340,000 tested, under 10 active; active = well fitted inhibition curve with a large enough effect in the main read-out, with a control signal flat, not every such curve was filed as active; inconclusive = small, poorly fitted or top-dose-only effect, or effect the other way, or a change in a side signal; inactive = no such curve, though single readings can be large or run the other way
Target sequence (Q99816 whole entry, looked up): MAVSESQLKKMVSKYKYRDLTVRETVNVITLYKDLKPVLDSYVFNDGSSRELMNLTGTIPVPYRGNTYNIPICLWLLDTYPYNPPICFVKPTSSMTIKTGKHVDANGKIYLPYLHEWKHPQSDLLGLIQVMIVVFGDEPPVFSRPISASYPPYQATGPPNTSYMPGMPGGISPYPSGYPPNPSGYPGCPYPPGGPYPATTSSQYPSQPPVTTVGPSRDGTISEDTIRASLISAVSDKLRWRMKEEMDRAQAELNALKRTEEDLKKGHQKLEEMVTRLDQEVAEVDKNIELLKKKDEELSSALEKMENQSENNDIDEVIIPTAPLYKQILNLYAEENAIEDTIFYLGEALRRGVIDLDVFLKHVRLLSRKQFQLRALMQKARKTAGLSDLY
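Fluorescence anisotropy tracks displacement of a FITC-tagged PTAP peptide (50 nM) from the Tsg101 binding domain (10 uM), following a 20 min room-temperature incubation at pH 7.5.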
KB-V1 cytotox: qHTS assay for MDR1-selective chemotherapeutics: Primary screen using the drug-selected MDR subline cells KB-V1 | KB-V1 MDR cells viability, CellTiter-Glo, 72 h | Potency, µM (titrated, usually from 46.1 µM), actives largely listed as cytotoxic | hit rate 3.4% among 400,000 | AID 1347076, 2019; also: nearly all actives have a fitted effect of over 60% in size
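KB-V1, DMEM (no phenol red) + 10% FBS; cpd pin-transferred, titration series; 72 h, 37 degrees C; CellTiter-Glo, luminescence. Data normalized, curve-fit.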
MCF10A rereplic: A quantitative high throughput screen for small molecules that induce DNA re-replication in MCF 10a normal breast cells; MCF 10A DNA re-replication, Hoechst nuclear intensity, 48 h; Potency, µM (series often up to 46.1 µM), actives largely listed as activators; hit rate 2.9% among 350,000; also: nearly all actives have a fitted effect of over 50% in size
A number is an active result; n = inactive; u = inconclusive; x = no result shown; [ ] = remark or other dose. Unless noted, calls follow the shape of the dose curve; as a rule, active = well fitted curve in the direction sought with a large enough effect; inconclusive = small, poorly fitted or top-dose-only effect, or another doubt; inactive = no such curve, though single readings can be large; an effect the other way counts as inactive or inconclusive.

SMILES | KB-3-1 tox | SW480 rereplic | PINK1 expr mod | PTAP TSG101 blk | KB-V1 cytotox | MCF10A rereplic
Cc1ccc(C)c(OCCn2cc(/C=C(\C#N)C(=O)NCC3CCCO3)c3ccccc32)c1 (stereo not given) | u | u | n | n | n | 16µM
CCCCc1ccc(NC(=O)c2ccc3c(c2)CCN3S(=O)(=O)c2ccccc2)cc1 | n | x | n | x | n | x
Cc1ccc(C)c(N2CCN(CCCNC(=O)Cn3ncc4c5ccccc5n(C)c4c3=O)CC2)c1 | n | x | n | x | n | x
CN(C)C(=O)c1ccc(-c2cncnc2Nc2ccc(F)cc2)cc1 | x | x | n | x | x | x
COc1cc(C2N(c3ccccc3)CCN2c2ccccc2)ccc1OC(C)=O | n | n | n | n | n | n
Cc1cccc(-c2ccc([N+](=O)[O-])cc2CN2CCN(c3ncc(Cc4ccccc4)cn3)CC2)c1 | n | x | x | x | u | x
CCN(c1ccccc1)S(=O)(=O)c1ccc(OC)c(NC(=O)CN(C)C)c1 | n | n | n | n | n | u
CCOCCCn1c(=N)c(C(=O)NCc2ccc3c(c2)OCO3)cc2c(=O)n3cccc(C)c3nc21 | 6.5µM | u | n | n | n | u
Cc1cccc(CNC(=O)CCCn2c(=O)c3cccn3c3ccc(F)cc32)c1 | x | x | n | x | x | x
Clc1cc(Cl)c(Cl)cc1Cl | n | n | n | n | n | n
COc1ccc(N2CCN(c3cc(C)c4ccc(O)cc4n3)CC2)cc1 | n | n | n | n | n | n
O=C(COC(=O)c1ccc(Cl)nc1)Nc1nnc(-c2ccccc2)o1 | n | n | n | n | 15µM | n
Cc1nnc(OCc2nc3ccccc3n2C)c2ccccc12 | u | n | n | n | 9.2µM | n
COc1cc2c(C#N)c(N3CCN(c4ccccc4OC)CC3)nc(N)c2c(N)n1 | u | u | n | n | u | 10.3µM
CCCn1nnnc1SCC(=O)NCc1ccc(OC)cc1 | n | n | n | n | n | n
CCCn1c(=N)c(C(=O)NC2CCCC2)cc2c(=O)n3cccc(C)c3nc21 | n | 6.5µM | n | n | u | 2.9µM
CC(=O)N1CCC2(CC1)C/C(=N\NC(=S)Nc1ccc(C)cc1)c1cc(O)ccc1O2 | u | n | n | n | n | 23µM
O=C(c1cccs1)N1CCN(CCCc2ccccc2)CC1 | n | n | n | n | 12µM | n
Cc1nc(C)n(CC(=O)NCC2Cc3cc(-c4ccsc4)cc(Cl)c3O2)n1 (stereo not given) | x | x | n | x | x | x
CCN(C(=O)CSc1nc2ccccc2nc1Cc1ccc(F)cc1)c1cccc(C)c1 | n | x | n | x | n | x
CN(C)S(=O)(=O)c1ccc(Cl)c(NC(=O)CN2CCCCCC2)c1 | n | n | n | n | u | n
Cn1c(=O)c(C(=O)COC(=O)c2cc(-c3ccco3)nc3ccccc23)c(N)n(Cc2ccccc2)c1=O | x | u | x | x | x | 23.1µM
COc1ccc(C)cc1NC(=O)Cn1c(=O)nc(-c2ccccc2F)c2cc(Cl)ccc21 | x | x | n | x | x | x
CCCC(C)c1nc(C(N)=O)c2[nH]c(=O)n(-c3ccc(OC)c(OC)c3)c2n1 (stereo not given) | n | n | n | n | 5.8µM | n
CC(NCc1ccc(OCc2ccc(Cl)cc2)cc1)C(O)c1ccccc1 (stereo not given) | u | u | n | n | u | 18µM
SMILES | KB-3-1 tox | SW480 rereplic | PINK1 expr mod | PTAP TSG101 blk | KB-V1 cytotox | MCF10A rereplic
CC(=O)N1CCN(S(=O)(=O)c2cccc(C(=O)OCC(=O)Nc3c(Cl)cccc3C(F)(F)F)c2)CC1 | n | n | n | n | n | n
Cc1cc(N/N=C/c2ccco2)c2ccccc2n1 | n | n | n | n | n | n
CCc1cc2cc3c(cc2nc1SCC(=O)N1CCN(C(=O)c2ccco2)CC1)OCO3 | n | n | n | n | u | n
Cc1ccc(NC(=O)c2ccc(N(Cc3ccccc3)S(C)(=O)=O)cc2)cc1 | u | x | n | x | n | x
COC(=O)[C@]12CCCCC=C1N(Cc1cccc3ccccc13)C(=O)[C@H](CC(=O)NCc1cccc(C(F)(F)F)c1)C2 | u | x | n | x | 9.2µM | x
COc1cc(/C=C/C(=O)OCc2cn3cc(Cl)ccc3n2)ccc1O | u | u | n | n | u | 10.3µM
